Test results taken from PubChem BioAssay (NCATS).
Records with an inconclusive call do not appear. The source made the active and inactive calls. The call rests on the fitted dose curve; in most records, active means well fitted cell-killing curve with a large enough effect; inconclusive means small, poorly fitted or top-dose-only effect, or effect the other way; inactive means flat fitted curve, though single readings scatter. *1 amine or outer side, *2 acyl side, *3 side chain or, on linkers, in order; H or OH if unused. Where a SMILES comes first, the peptide text is derived from it. [ ]: non-standard residue; d: D form. X13 = O=C(C(CC(O)CO)O[*:1])[*:2]; NMeV = CN[CH](C(=O)O)C(C)C; NMeA = CN[CH](C)C(=O)O; βAla = NCCC(=O)O

What was measured:
Experiment in all cases: Primary qHTS to identify gynecologic anti-cancer compounds using libraries of approved drugs and bioactive compounds (AID 1345084); further: nearly all actives have a fitted effect of over 55% in size
Details in all cases: Gynecologic cancer cell panel viability, ATPlite luminescence, 48 h; series mostly up to 57.5 µM
OV90 = system: OV90
Procedure, shortened: (§1)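 Cytotoxicity screen measuring ATP content by luciferase luminescence. Each compound is applied at five concentrations for 48 h at 37 C with 5% CO2.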

PA-1 = system: PA-1
Procedure, shortened: as §1

SKOV3 = system: SKOV3
Procedure, shortened: as §1

Tov-21-G = system: Tov-21-G
Procedure, shortened: as §1

Tov112D = system: Tov112D
Procedure, shortened: as §1
On the % scale 0 is the no-effect control and ±100 the full control effect.

C=C(C(=O)O)[C@H]1C[C@]2(C)C(=O)CC[C@]23O[C@H]1C[C@@H]3C
inactive: Potency (OV90) | Potency (PA-1) | Potency (SKOV3) | Potency (Tov-21-G) | Potency (Tov112D)

CC[C@@H](C)[C@H](N)C(=O)N1Cc2ccccc2C1
inactive: Potency (OV90) | Potency (PA-1) | Potency (SKOV3) | Potency (Tov-21-G) | Potency (Tov112D)

COC(=O)C1=CO[C@@H](O[C@@H]2O[C@H](CO)[C@@H](O)[C@H](O)[C@H]2O)/C(=C\CO)[C@@H]1CC(=O)OCCc1ccc(O)cc1
inactive: Potency (OV90) | Potency (PA-1) | Potency (SKOV3) | Potency (Tov-21-G) | Potency (Tov112D)

CC(C)=CCC[C@](C)(O[C@@H]1O[C@H](CO[C@@H]2O[C@@H](CO)[C@H](O)[C@H]2O[C@@H]2OC[C@@H](O)[C@H](O)[C@H]2O)[C@@H](O)[C@H](O)[C@H]1O)[C@H]1CC[C@]2(C)[C@@H]1[C@H](O)CC1[C@@]3(C)CC[C@H](O[C@@H]4O[C@H](CO)[C@@H](O)[C@H](O)[C@H]4O[C@@H]4O[C@H](CO)[C@@H](O)[C@H](O)[C@H]4O)C(C)(C)C3CC[C@]12C (stereo not given in full)
inactive: activity change, negative = cytotoxicity (OV90) -2.38% [at 6.55 µM] | activity change, negative = cytotoxicity (PA-1) 11.1% [at 6.55 µM] | activity change, negative = cytotoxicity (SKOV3) 24.5% [at 6.55 µM] | activity change, negative = cytotoxicity (Tov-21-G) 0.809% [at 6.55 µM] | activity change, negative = cytotoxicity (Tov112D) 0.454% [at 6.55 µM]

Cc1ncc([N+](=O)[O-])n1C[C@H](O)CN1CCOCC1
inactive: Potency (OV90) | Potency (PA-1) | Potency (SKOV3) | Potency (Tov-21-G) | Potency (Tov112D)

CC1(C)CC2C(O)C3=C(CC(C)(O)C2C1)C(=O)OC3 (stereo not given)
inactive: Potency (OV90) | Potency (PA-1) | Potency (SKOV3) | Potency (Tov-21-G) | Potency (Tov112D)

CC(CC(C)O[C@@H]1O[C@H](CO)[C@@H](O)[C@H](O)[C@H]1O)OC(=O)/C=C/c1ccc(O)cc1 (stereo not given in full)
inactive: Potency (OV90) | Potency (PA-1) | Potency (SKOV3) | Potency (Tov-21-G) | Potency (Tov112D)

CCC(C)C1NC(=O)C2CCCN2C(=O)C(CC(O)CO)OC(=O)CCNC(=O)C(C)N(C)C(=O)C(C(C)C)N(C)C1=O (stereo not given) (cyclo([X13]PI[NMeV][NMeA][βAla]); configuration not given here)
inactive: Potency (OV90) | Potency (PA-1) | Potency (SKOV3) | Potency (Tov-21-G) | Potency (Tov112D)

CC1(C)CC[C@]2(C(=O)O[C@@H]3O[C@H](CO)[C@@H](O)[C@H](O)[C@H]3O)[C@H](O)C[C@]3(C)C(=CCC4[C@@]5(C)CC[C@H](O[C@@H]6OC[C@@H](O)[C@H](O)[C@H]6O)[C@@](C)(C(=O)O)C5CC[C@]43C)[C@@H]2C1 (stereo not given in full)
inactive: Potency (OV90) | Potency (PA-1) | Potency (SKOV3) | Potency (Tov-21-G) | Potency (Tov112D)

COc1ccc(CCC(=O)O)c(O[C@@H]2O[C@H](CO)[C@@H](O)[C@H](O)[C@H]2O)c1
inactive: Potency (OV90) | Potency (PA-1) | Potency (SKOV3) | Potency (Tov-21-G) | Potency (Tov112D)

CC(C)(OC1OC(CO)C(O)C(O)C1O)C1CCC(O)(CO)C2CC(=O)C(C)(O)C2C1 (stereo not given)
inactive: Potency (OV90) | Potency (PA-1) | Potency (SKOV3) | Potency (Tov-21-G) | Potency (Tov112D)

CC1(C)CC[C@]2(C(=O)O[C@@H]3O[C@H](CO)[C@@H](O)[C@H](O)[C@H]3O)CC[C@]3(C)C(=CCC4[C@@]5(C)CC[C@H](OC6OC(C(=O)O)C(OC7OC(CO)C(O)C(O)C7O)C(O)C6O)C(C)(C)C5CC[C@]43C)C2C1 (stereo not given in full)
inactive: activity change, negative = cytotoxicity (OV90) 8.01% [at 11.6 µM] | activity change, negative = cytotoxicity (PA-1) 3.63% [at 11.6 µM] | activity change, negative = cytotoxicity (SKOV3) 0% [at 11.6 µM] | activity change, negative = cytotoxicity (Tov-21-G) 2.32% [at 11.6 µM] | activity change, negative = cytotoxicity (Tov112D) 1.83% [at 11.6 µM]

CO[C@@H]1[C@]2(O)C(=O)N3/C=C\C(C)(C)c4[nH]c5ccccc5c4/C=C\3C(=O)N2[C@]23[C@H](CO)C(C)(C)N2c2ccccc2[C@]13O
inactive: Potency (OV90) | Potency (PA-1) | Potency (SKOV3) | Potency (Tov-21-G) | Potency (Tov112D)

CCC(C)C(C(=O)O)N1Cc2c(OCC=C(C)C)c(C)c(OC)c(C(=O)O)c2C1=O (stereo not given)
inactive: Potency (OV90) | Potency (PA-1) | Potency (SKOV3) | Potency (Tov-21-G) | Potency (Tov112D)

C=C[C@]1(C)C[C@@H](OC(=O)CSC2C[C@H]3CC[C@@H](C2)N3C)[C@]2(C)[C@H](C)CC[C@]3(CCC(=O)[C@H]32)[C@@H](C)[C@@H]1O (stereo not given in full)
inactive: Potency (OV90) | Potency (PA-1) | Potency (SKOV3) | Potency (Tov-21-G) | Potency (Tov112D)

COC(=O)C1=CO[C@@H](O[C@@H]2O[C@H](CO)[C@@H](O)[C@H](O)[C@H]2O)[C@@H]2[C@@H](C)[C@@H](OC(=O)/C=C/c3ccccc3)[C@@H](O)[C@H]12
inactive: Potency (OV90) | Potency (PA-1) | Potency (SKOV3) | Potency (Tov-21-G) | Potency (Tov112D)

CC1(C)C2CC[C@@]34CC(CC[C@H]3[C@]2(C)CC[C@@H]1O[C@@H]1O[C@H](CO)[C@@H](O)[C@H](O)[C@H]1O)[C@](C)(O)C4 (stereo not given in full)
inactive: Potency (OV90) | Potency (PA-1) | Potency (SKOV3) | Potency (Tov-21-G) | Potency (Tov112D)

Cc1cc(CO)c(O)c(C(=O)CC2CC(=O)NC(=O)C2)c1
inactive: Potency (OV90) | Potency (PA-1) | Potency (SKOV3) | Potency (Tov-21-G) | Potency (Tov112D)
